# Test results as given in paper PMC11062922 (Nature Chemical Biology, 2023).
# Where two headings read alike, the source gives them in different places.
# Legend:
# AAK1 = tested on: AAK1; parameters: species or system human, MV4-11 + K-562 + COLO205 + SK-N-BE2 + OVCAR-8; conditions: read-out: apparent Kd, n = 1
# BMP2K = tested on: BMP2K; parameters: species or system human, MV4-11 + K-562 + COLO205 + SK-N-BE2 + OVCAR-8; conditions: read-out: apparent Kd, n = 1
# NUAK1 = tested on: NUAK1; parameters: species or system human, MV4-11 + K-562 + COLO205 + SK-N-BE2 + OVCAR-8; conditions: read-out: apparent Kd, n = 1
# Q6ZSR9 = Q6ZSR9 (human, UniProt Q6ZSR9); parameters: species or system MV4-11 + K-562 + COLO205 + SK-N-BE2 + OVCAR-8; conditions: read-out: apparent Kd, n = 1
# CLK1 = tested on: CLK1; parameters: species or system human, MV4-11 + K-562 + COLO205 + SK-N-BE2 + OVCAR-8; conditions: read-out: apparent Kd, compound concentrations: 100 nM and 1000 nM (sheet 'Samples'), n = 1
# CLK4 = tested on: CLK4; parameters: species or system human, MV4-11 + K-562 + COLO205 + SK-N-BE2 + OVCAR-8; conditions: read-out: apparent Kd, n = 1
# CSNK2A1;CSNK2A3 = tested on: CSNK2A1;CSNK2A3; parameters: species or system human, MV4-11 + K-562 + COLO205 + SK-N-BE2 + OVCAR-8; conditions: read-out: apparent Kd, n = 1
# CSNK2A2 = tested on: CSNK2A2; parameters: species or system human, MV4-11 + K-562 + COLO205 + SK-N-BE2 + OVCAR-8; conditions: read-out: apparent Kd, n = 1
# FLT4 = tested on: FLT4; parameters: species or system human, MV4-11 + K-562 + COLO205 + SK-N-BE2 + OVCAR-8; conditions: read-out: apparent Kd, n = 1
# MELK = tested on: MELK; parameters: species or system human, MV4-11 + K-562 + COLO205 + SK-N-BE2 + OVCAR-8; conditions: read-out: apparent Kd; compound concentrations:100 nM and 1000 nM (sheet 'Samples'); n = 1
# PAK4 = tested on: PAK4; parameters: species or system human, MV4-11 + K-562 + COLO205 + SK-N-BE2 + OVCAR-8; conditions: read-out: apparent Kd; compound concentrations:100 nM and 1000 nM (sheet 'Samples'); n = 1
# SIK2 = tested on: SIK2; parameters: species or system human, MV4-11 + K-562 + COLO205 + SK-N-BE2 + OVCAR-8; conditions: read-out: apparent Kd; compound concentrations:100 nM and 1000 nM (sheet 'Samples'); n = 1
# GAK = tested on: GAK; parameters: species or system human, MV4-11 + K-562 + COLO205 + SK-N-BE2 + OVCAR-8; conditions: read-out: apparent Kd, n = 1
# GSK3A = tested on: GSK3A; parameters: species or system human, MV4-11 + K-562 + COLO205 + SK-N-BE2 + OVCAR-8; conditions: read-out: apparent Kd, compound concentrations: 100 nM and 1000 nM (sheet 'Samples'), n = 1
# GSK3B = tested on: GSK3B; parameters: species or system human, MV4-11 + K-562 + COLO205 + SK-N-BE2 + OVCAR-8; conditions: read-out: apparent Kd, compound concentrations: 100 nM and 1000 nM (sheet 'Samples'), n = 1
# RET = tested on: RET; parameters: species or system human, MV4-11 + K-562 + COLO205 + SK-N-BE2 + OVCAR-8; conditions: read-out: apparent Kd, n = 1
# PKN1 = tested on: PKN1; parameters: species or system human, MV4-11 + K-562 + COLO205 + SK-N-BE2 + OVCAR-8; conditions: read-out: apparent Kd; compound concentrations:100 nM and 1000 nM (sheet 'Samples'); n = 1
# PRKAG1 = tested on: PRKAG1; parameters: species or system human, MV4-11 + K-562 + COLO205 + SK-N-BE2 + OVCAR-8; conditions: read-out: apparent Kd, n = 1
# [1] = compound concentrations:100 nM and 1000 nM (sheet 'Samples')
# Q6ZSR9, sequence (Q6ZSR9 whole entry, looked up): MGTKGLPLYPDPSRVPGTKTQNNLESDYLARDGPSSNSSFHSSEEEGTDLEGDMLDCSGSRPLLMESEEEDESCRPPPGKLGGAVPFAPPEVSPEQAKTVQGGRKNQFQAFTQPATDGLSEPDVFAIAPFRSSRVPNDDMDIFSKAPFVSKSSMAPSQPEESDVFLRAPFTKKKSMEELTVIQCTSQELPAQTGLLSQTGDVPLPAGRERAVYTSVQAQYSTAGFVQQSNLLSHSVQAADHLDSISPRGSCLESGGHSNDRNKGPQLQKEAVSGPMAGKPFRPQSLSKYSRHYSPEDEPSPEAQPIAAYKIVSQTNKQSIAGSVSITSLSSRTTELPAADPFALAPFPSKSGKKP
smiles,measurement,setting,value
CN(C)C(=O)/C(C#N)=C/c1ccc(-c2nc3cnc4[nH]ccc4c3n2C2CCCCC2)o1 [FM-381],potency estimated from few doses,AAK1; [1],1820 nM
same,potency estimated from few doses,BMP2K; [1],1050 nM
same,potency estimated from few doses,NUAK1; [1],566 nM
same,potency estimated from few doses,Q6ZSR9; [1],1760 nM
O=C1N=C(NCc2ccccc2Br)S/C1=C\c1ccc2ncccc2c1 [RO4506918-000],potency estimated from few doses,"AAK1; compound concentrations: 100 nM and 1000 nM (sheet 'Samples'), CATDS: 8.9232255617264805E-2",910 nM
same,potency estimated from few doses,CLK1; CATDS: 0.17031966096866,202 nM
same,potency estimated from few doses,"CLK4; compound concentrations: 100 nM and 1000 nM (sheet 'Samples'), CATDS: 0.31130162986837101",76.5 nM
same,potency estimated from few doses,"CSNK2A1;CSNK2A3; compound concentrations: 100 nM and 1000 nM (sheet 'Samples'), CATDS: 0.124108593087182",383 nM
same,potency estimated from few doses,"CSNK2A2; compound concentrations: 100 nM and 1000 nM (sheet 'Samples'), CATDS: 0.192604305943326",162 nM
same,potency estimated from few doses,"Q6ZSR9; compound concentrations: 100 nM and 1000 nM (sheet 'Samples'), CATDS: 9.2903146742856602E-2",804 nM
NS(=O)(=O)c1ccc(N/N=C2\C(=O)Nc3ccc(-c4cnco4)cc32)cc1 [GW276655_KCGS],potency estimated from few doses,AAK1; [1],1180 nM
same,potency estimated from few doses,BMP2K; [1],518 nM
same,potency estimated from few doses,Q6ZSR9; [1],782 nM
CCC(CC)(CC)n1cnc2c(N)ncnc21 [SKF-97620],potency estimated from few doses,"AAK1; compound concentrations: 100 nM and 1000 nM (sheet 'Samples'), CATDS: 2.5595683701841399E-2",1620 nM
same,potency estimated from few doses,CLK1; CATDS: 2.7794407506576899E-2,1260 nM
same,potency estimated from few doses,"CLK4; compound concentrations: 100 nM and 1000 nM (sheet 'Samples'), CATDS: 2.9101207913204901E-2",1100 nM
O=C(Nc1n[nH]c2nc(-c3ccccc3O)ccc12)C1CC1 [SB-711880],potency estimated from few doses,AAK1; [1],713 nM
same,potency estimated from few doses,CLK4; [1],1230 nM
same,potency estimated from few doses,FLT4; [1],1790 nM
same,potency estimated from few doses,MELK,2380 nM
same,potency estimated from few doses,NUAK1; [1],1850 nM
same,potency estimated from few doses,PAK4,357 nM
same,potency estimated from few doses,Q6ZSR9; [1],537 nM
same,potency estimated from few doses,SIK2,547 nM
Cl.Cn1cc(C2=C(c3c4n(c5ccccc35)CCNC4)C(=O)NC2=O)c2ccccc21 [RO0318365-001],potency estimated from few doses,"AAK1; compound concentrations: 100 nM and 1000 nM (sheet 'Samples'), CATDS: 5.2349611072723602E-2",1480 nM
same,potency estimated from few doses,"FLT4; compound concentrations: 100 nM and 1000 nM (sheet 'Samples'), CATDS: 5.0705018296343198E-2",1610 nM
same,potency estimated from few doses,"GAK; compound concentrations: 100 nM and 1000 nM (sheet 'Samples'), CATDS: 6.7472142671723495E-2",831 nM
same,potency estimated from few doses,GSK3A; CATDS: 0.111142354700942,357 nM
same,potency estimated from few doses,GSK3B; CATDS: 0.121394136436775,314 nM
same,potency estimated from few doses,"Q6ZSR9; compound concentrations: 100 nM and 1000 nM (sheet 'Samples'), CATDS: 5.14338241951754E-2",1550 nM
same,potency estimated from few doses,"RET; compound concentrations: 100 nM and 1000 nM (sheet 'Samples'), CATDS: 5.70762931789019E-2",1190 nM
COc1cc[nH]c1/C=C1\C(=O)Nc2ccc(F)c(C#C[C@@H](O)[C@@H](N)[C@@H](C)O)c21 [RO0283120-000],potency estimated from few doses,AAK1; [1],171 nM
same,potency estimated from few doses,BMP2K; [1],84.3 nM
same,potency estimated from few doses,CLK4; [1],1360 nM
same,potency estimated from few doses,CSNK2A1;CSNK2A3; [1],750 nM
same,potency estimated from few doses,CSNK2A2; [1],497 nM
same,potency estimated from few doses,FLT4; [1],1670 nM
same,potency estimated from few doses,GAK; [1],868 nM
same,potency estimated from few doses,MELK,679 nM
same,potency estimated from few doses,NUAK1; [1],20.3 nM
same,potency estimated from few doses,PAK4,350 nM
same,potency estimated from few doses,PKN1,959 nM
same,potency estimated from few doses,PRKAG1; [1],821 nM
same,potency estimated from few doses,Q6ZSR9; [1],208 nM
same,potency estimated from few doses,RET; [1],117 nM
same,potency estimated from few doses,SIK2,878 nM
CN(C)c1ccc2c(c1)/C(=C/Nc1ccc(S(N)(=O)=O)cc1)C(=O)N2 [GW416469X],potency estimated from few doses,"AAK1; compound concentrations: 100 nM and 1000 nM (sheet 'Samples'), CATDS: 7.2948540677608101E-2",1640 nM
same,potency estimated from few doses,"BMP2K; compound concentrations: 100 nM and 1000 nM (sheet 'Samples'), CATDS: 7.3539976386738704E-2",1600 nM
same,potency estimated from few doses,"CSNK2A2; compound concentrations: 100 nM and 1000 nM (sheet 'Samples'), CATDS: 7.0643002799247095E-2",1820 nM
same,potency estimated from few doses,"FLT4; compound concentrations: 100 nM and 1000 nM (sheet 'Samples'), CATDS: 7.3701429425290094E-2",1590 nM
same,potency estimated from few doses,"NUAK1; compound concentrations: 100 nM and 1000 nM (sheet 'Samples'), CATDS: 0.318304060181621",86.6 nM
COc1ccc(Nc2nccc(NCCNC(=O)Nc3cc(C)ccc3C)n2)cc1 [GSK1379899A],potency estimated from few doses,"AAK1; compound concentrations: 100 nM and 1000 nM (sheet 'Samples'), CATDS: 4.14189738717365E-2",1930 nM
same,potency estimated from few doses,"GAK; compound concentrations: 100 nM and 1000 nM (sheet 'Samples'), CATDS: 4.9044286773088197E-2",1220 nM
same,potency estimated from few doses,GSK3A; CATDS: 0.21656856359749399,102 nM
same,potency estimated from few doses,GSK3B; CATDS: 4.8399492982865999E-2,1260 nM
same,potency estimated from few doses,"PRKAG1; compound concentrations: 100 nM and 1000 nM (sheet 'Samples'), CATDS: 5.18818459595803E-2",1070 nM
Cn1cc(C=C2C(=O)Nc3cccnc32)c2ccccc21 [GW441756X],potency estimated from few doses,"AAK1; compound concentrations: 100 nM and 1000 nM (sheet 'Samples'), CATDS: 0.22645425815754",1250 nM
same,potency estimated from few doses,"BMP2K; compound concentrations: 100 nM and 1000 nM (sheet 'Samples'), CATDS: 0.330795354292378",609 nM
same,potency estimated from few doses,"Q6ZSR9; compound concentrations: 100 nM and 1000 nM (sheet 'Samples'), CATDS: 0.24113419116187701",1090 nM
